Experimental findings from the supplement of paper PMC11001985 are described below.

A number with no mark means an inactive call.

Sequence of UniProt P43007 (P43007 whole entry): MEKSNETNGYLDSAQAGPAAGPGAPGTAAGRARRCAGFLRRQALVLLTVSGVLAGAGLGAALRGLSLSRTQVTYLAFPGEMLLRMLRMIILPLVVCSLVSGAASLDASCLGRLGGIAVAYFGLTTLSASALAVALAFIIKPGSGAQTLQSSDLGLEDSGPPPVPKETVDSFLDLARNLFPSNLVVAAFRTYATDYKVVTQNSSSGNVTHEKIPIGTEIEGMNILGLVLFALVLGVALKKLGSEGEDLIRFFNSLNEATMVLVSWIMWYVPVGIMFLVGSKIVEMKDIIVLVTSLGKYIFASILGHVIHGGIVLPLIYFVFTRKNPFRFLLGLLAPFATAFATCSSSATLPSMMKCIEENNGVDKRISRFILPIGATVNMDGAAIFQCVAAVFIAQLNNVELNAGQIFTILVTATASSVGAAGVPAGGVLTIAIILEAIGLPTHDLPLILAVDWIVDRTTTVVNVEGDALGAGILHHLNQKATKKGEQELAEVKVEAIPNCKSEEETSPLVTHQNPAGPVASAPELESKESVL
Sequence of UniProt Q8WWI1 (Q8WWI1 whole entry): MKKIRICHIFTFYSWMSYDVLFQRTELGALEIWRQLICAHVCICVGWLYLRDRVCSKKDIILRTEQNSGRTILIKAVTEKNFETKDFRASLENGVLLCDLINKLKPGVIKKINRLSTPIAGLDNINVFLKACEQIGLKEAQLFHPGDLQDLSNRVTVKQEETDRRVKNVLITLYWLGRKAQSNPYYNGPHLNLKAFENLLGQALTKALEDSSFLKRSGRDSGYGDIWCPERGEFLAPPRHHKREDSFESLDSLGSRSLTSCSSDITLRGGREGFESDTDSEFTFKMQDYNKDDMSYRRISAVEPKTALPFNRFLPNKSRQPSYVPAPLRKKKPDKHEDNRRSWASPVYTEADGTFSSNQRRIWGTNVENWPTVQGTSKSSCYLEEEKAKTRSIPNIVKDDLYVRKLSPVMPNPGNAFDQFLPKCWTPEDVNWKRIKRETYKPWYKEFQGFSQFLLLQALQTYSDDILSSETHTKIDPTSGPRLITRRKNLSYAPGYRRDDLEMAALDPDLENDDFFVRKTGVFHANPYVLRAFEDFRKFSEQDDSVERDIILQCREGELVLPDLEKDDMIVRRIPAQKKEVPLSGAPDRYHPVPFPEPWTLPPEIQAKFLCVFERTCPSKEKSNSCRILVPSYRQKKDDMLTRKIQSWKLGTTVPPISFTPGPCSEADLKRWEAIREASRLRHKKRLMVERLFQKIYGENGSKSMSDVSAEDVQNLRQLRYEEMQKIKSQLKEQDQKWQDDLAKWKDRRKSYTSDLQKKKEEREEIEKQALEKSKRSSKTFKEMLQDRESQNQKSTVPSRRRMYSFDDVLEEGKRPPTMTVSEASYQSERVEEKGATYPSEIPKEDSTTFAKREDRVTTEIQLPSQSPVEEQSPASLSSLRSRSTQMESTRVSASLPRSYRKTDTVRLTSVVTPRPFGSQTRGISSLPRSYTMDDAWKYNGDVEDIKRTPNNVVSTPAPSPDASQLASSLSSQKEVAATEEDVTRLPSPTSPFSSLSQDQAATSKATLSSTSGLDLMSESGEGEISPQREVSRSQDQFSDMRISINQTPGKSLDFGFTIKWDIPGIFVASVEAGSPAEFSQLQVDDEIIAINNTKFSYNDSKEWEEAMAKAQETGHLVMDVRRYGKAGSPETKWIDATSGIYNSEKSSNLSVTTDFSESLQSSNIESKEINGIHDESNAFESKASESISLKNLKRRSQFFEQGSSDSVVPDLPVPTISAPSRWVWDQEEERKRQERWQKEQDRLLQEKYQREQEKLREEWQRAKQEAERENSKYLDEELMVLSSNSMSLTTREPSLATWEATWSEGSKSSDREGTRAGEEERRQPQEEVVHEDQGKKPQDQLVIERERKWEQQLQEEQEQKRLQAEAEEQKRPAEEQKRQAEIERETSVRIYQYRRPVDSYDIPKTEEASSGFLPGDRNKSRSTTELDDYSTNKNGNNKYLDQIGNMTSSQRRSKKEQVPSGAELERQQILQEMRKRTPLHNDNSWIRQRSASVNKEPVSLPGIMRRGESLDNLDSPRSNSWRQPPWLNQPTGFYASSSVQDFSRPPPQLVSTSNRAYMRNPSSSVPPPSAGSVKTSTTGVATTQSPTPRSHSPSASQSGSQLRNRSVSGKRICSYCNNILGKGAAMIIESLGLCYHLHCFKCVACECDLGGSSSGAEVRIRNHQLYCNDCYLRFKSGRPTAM
Sequence of UniProt O94991 (O94991 whole entry): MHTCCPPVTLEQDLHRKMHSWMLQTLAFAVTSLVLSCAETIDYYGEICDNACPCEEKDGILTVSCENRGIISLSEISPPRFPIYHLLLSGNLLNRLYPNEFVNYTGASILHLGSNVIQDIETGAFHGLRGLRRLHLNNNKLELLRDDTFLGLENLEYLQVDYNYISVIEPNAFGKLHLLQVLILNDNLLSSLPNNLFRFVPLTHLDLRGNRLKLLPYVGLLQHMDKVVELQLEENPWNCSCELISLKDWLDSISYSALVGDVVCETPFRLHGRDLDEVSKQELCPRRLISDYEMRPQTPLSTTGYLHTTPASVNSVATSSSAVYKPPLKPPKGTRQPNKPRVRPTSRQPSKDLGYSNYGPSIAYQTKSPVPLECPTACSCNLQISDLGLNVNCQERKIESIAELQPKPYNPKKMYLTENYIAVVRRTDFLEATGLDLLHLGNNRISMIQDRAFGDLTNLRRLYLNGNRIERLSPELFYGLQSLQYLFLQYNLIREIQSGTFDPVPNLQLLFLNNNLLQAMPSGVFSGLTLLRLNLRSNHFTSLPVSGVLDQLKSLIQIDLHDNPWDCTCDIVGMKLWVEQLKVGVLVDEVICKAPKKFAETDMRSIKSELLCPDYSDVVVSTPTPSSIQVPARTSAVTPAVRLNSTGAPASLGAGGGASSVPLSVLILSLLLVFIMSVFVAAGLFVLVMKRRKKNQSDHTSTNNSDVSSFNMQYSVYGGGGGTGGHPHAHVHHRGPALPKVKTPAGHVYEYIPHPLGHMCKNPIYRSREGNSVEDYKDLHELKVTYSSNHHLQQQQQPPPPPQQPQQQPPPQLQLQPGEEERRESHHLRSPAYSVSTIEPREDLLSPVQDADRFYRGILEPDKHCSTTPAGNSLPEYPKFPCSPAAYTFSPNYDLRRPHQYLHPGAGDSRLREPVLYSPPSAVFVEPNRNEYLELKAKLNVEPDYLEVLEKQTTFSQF
Sequence of UniProt P26006 (P26006 whole entry): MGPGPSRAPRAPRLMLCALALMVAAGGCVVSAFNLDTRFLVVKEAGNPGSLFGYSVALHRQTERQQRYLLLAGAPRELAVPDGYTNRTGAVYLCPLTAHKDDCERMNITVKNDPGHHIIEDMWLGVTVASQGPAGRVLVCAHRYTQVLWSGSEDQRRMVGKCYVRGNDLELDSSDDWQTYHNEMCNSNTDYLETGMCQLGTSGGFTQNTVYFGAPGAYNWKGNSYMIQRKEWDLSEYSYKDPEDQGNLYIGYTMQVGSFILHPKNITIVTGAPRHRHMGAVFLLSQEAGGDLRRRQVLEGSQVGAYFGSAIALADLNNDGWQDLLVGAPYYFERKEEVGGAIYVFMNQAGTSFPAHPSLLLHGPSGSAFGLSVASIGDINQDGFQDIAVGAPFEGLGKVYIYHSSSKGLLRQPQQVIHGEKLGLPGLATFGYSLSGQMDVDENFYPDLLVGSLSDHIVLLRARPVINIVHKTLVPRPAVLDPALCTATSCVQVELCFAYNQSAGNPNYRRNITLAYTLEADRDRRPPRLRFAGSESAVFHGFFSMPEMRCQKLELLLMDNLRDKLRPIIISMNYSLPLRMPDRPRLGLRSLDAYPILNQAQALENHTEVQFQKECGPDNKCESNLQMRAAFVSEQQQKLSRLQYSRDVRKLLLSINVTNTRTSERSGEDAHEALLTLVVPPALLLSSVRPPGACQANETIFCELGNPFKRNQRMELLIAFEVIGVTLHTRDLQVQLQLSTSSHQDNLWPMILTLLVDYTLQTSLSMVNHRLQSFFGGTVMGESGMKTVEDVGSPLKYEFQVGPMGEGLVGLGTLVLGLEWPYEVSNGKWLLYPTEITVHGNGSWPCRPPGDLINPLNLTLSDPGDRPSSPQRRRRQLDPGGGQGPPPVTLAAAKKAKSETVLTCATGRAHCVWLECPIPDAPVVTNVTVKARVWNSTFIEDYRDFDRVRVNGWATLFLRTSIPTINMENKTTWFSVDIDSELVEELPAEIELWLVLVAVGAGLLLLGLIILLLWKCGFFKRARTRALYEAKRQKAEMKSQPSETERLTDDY
Sequence of UniProt Q00535 (Q00535 whole entry, looked up): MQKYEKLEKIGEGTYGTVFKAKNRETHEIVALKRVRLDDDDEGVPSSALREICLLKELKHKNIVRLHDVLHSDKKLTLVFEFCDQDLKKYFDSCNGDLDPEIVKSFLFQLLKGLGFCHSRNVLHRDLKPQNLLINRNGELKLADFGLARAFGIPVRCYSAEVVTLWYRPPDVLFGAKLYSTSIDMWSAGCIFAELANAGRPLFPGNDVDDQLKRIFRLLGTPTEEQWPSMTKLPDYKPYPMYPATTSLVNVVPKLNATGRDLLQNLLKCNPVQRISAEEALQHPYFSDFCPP
Sequence of UniProt P20645 (P20645 whole entry): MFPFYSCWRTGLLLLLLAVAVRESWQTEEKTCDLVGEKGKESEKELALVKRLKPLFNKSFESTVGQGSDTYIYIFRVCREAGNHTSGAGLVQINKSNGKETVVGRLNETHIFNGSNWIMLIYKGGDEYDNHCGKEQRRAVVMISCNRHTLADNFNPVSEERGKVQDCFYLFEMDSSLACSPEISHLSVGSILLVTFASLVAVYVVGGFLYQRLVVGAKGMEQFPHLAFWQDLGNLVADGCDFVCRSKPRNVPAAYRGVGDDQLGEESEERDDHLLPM
Sequence of UniProt O75915 (O75915 whole entry): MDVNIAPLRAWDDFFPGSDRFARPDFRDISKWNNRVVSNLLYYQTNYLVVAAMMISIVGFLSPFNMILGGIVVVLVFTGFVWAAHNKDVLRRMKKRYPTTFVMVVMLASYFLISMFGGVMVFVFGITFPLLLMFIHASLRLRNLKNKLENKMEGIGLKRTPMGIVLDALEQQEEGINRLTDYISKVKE

Compound in this assay: C#CCNC(=O)CCSSCCC(=O)NCCc1ccc(C=O)c(C=O)c1
Put plainly: lysine labeling ratio R10:1 (500 µM / 50 µM probe), SILAC-ABPP in living cells; higher = lower intrinsic lysine reactivity toward the probe, active = 2 or less. The conditions noted are these: HeLa; probe concentrations 500 vs 50 µM. In short, it runs like this:
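For each lysine, R is the median over forward and reverse replicates of the filtered median MS1 peptide ratio of high probe to low probe. The probe, an alkyne-tagged, disulfide-linked lysine probe, was given at 500 µM or 50 µM to living SILAC light and heavy HeLa cells in PBS at room temperature, with label swaps. Values are capped at 20.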
As to “ARL6IP5 (lysine site: K31) (UniProt O75915)”, the “lysine labeling ratio R10:1” value is 0.953 (active).
The same measure for UniProt P50281 (lysine site: K337): 1.7 (active); for “LMO7 (lysine site: K1496) (UniProt Q8WWI1)”: 2.11.
The same measure for “ITGA2 (lysine site: K884) (UniProt P17301)”: 1.93 (active).
Consider “M6PR (lysine site: K50) (UniProt P20645)”, for which the “lysine labeling ratio R10:1” value was 2.84.
The same measure for FAS (lysine site: K94) (UniProt P25445): 2.69.
The same measure for “L1CAM (lysine site: K56) (UniProt P32004)”: 3.74; for “TKT (lysine site: K538) (UniProt P29401)”: 1.86 (active).
The value for UniProt Q9H336 (lysine site: K468) was 1.33 (active); that for “TCP1 (lysine site: K126) (UniProt P17987)” was 2.14; that for “ITGA3 (lysine site: K407) (UniProt P26006)” was 2.96.
Turning to “SLC1A4 (lysine site: K239) (UniProt P43007)”, the “lysine labeling ratio R10:1” value was 1.94 (active).
The same measure for UniProt O94991 (lysine site: K280): 1.34 (active).
The same measure for “DDX5 (lysine site: K236) (UniProt P17844)”: 2.34; for “KRT18 (lysine site: K167) (UniProt P05783)”: 10.7; for “CDK5 (lysine site: K33) (UniProt Q00535)”: 6.8.
The value for “ECE1 (lysine site: K747) (UniProt P42892)” was 4.05.
